This passage reports activity change (PNC), negative = inhibition results from PubChem BioAssay AID2417 (National Center for Advancing Translational Sciences (NCATS), 2010).

Out of some 140,000 compounds screened, about 4,300 (3.1%) were called active. Roughly 21% stayed inconclusive and do not appear here. The list comes from a sample in which actives are over-represented; it also holds similar structures and randomly drawn compounds. Values without a mark were called inactive.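 Rule for the calls: active = readout at or below -70, meaning at least 70% loss of cells showing the perinucleolar compartment, a nuclear body marking cancer cells; inconclusive = readout between -30 and a set limit; inactive = the rest.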

A short description of this assay: High Content Assay for Compounds that inhibit the Assembly of the Perinucleolar Compartment.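 Note: plate controls were DMSO wells for no effect and camptothecin positive control wells for full effect.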 Particulars: PC3M PTB-GFP, PNC prevalence imaging, 16 h; at 10 µM; hits give low values. In short, it runs like this: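 PC3M cells stably expressing PTB-GFP, 750–1000 cells/well, treated 16 h at 37 °C with compound (23 nl of library stock), in duplicate. After paraformaldehyde fixation and Hoechst stain, imaged at 20x; PNC prevalence scored by image analysis.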
Regarding `Cn1nnnc1SCC(=O)N1CCN(Cc2ccccc2)CC1`, the activity change (PNC), negative = inhibition is 29.1%.

For `O=c1c2c(ncn1Cc1ccccc1)nc1n2CCC1`, the activity change (PNC), negative = inhibition is -8.18%.

As for `CCc1ccc(C2C(C#N)=C(N)Oc3n[nH]c(CC(=O)OC)c32)cc1` (configuration not stated), the activity change (PNC), negative = inhibition was 18.8%.

`CCOC(=O)CSC1=C(C#N)C(c2ccco2)C(C(=O)OCc2ccccc2)=C(C)N1` (configuration not stated): the activity change (PNC), negative = inhibition is -21.7%.

As to `Cc1ccc(NC(=O)CCC(=O)N/N=C/c2ccco2)c(C)c1`, the activity change (PNC), negative = inhibition was -23.4%.

As to `O=C(c1cc(-c2ccc(O)cc2)on1)N1CCCc2ccccc21`, the activity change (PNC), negative = inhibition is -28.7%.

As to `C/C(=N/NS(=O)(=O)c1ccccc1)c1ccc(NC(=O)C(F)(F)F)cc1`, the activity change (PNC), negative = inhibition was 8.62%.

In the case of `O=C(Cn1c(-c2ccccn2)nc2ccccc21)NCCN1CCOCC1`, the activity change (PNC), negative = inhibition is 42.9%.

For the compound `O=C(CN1CCOCC1)N1CCCc2c1c(=O)oc1ccc(OCc3ccccc3)cc21`, the activity change (PNC), negative = inhibition is -90.3% (active).

Regarding `COc1ccc([C@H]2[C@H](C(C)=O)N3N=Cc4ccccc4C3C23C(=O)OC(C)(C)OC3=O)cc1` (some centres not stated), the activity change (PNC), negative = inhibition is 11.5%.

For the compound `Oc1ccc(Br)cc1C=Nc1ccc2[nH]ncc2c1`, the activity change (PNC), negative = inhibition is 18.8%.

For `COc1cc(C)nc(N2CCCC(C(=O)NCC(C)C)C2)n1` (configuration not stated), the activity change (PNC), negative = inhibition is -100% (active).

In the case of `OC(COCc1ccco1)CN1CCN(c2ccccc2)CC1` (configuration not stated), the activity change (PNC), negative = inhibition is -85.3% (active).

With `Cc1ccc(N(C(=O)C(F)(F)F)C(C(=O)NC2CCCCC2)c2ccncc2)cc1C` (configuration not stated), the activity change (PNC), negative = inhibition is 0.653%.

Take `O=C(O)c1ccc(NC(=O)c2cccs2)cc1`: the activity change (PNC), negative = inhibition was -100% (active).

In the case of `CC(=O)NCCC(=O)Nc1nc(C)c(Cc2ccc3c(c2)OCO3)s1`, the activity change (PNC), negative = inhibition was 32.2%.

For the compound `N#C/C(C(=O)N1CCOCC1)=C1/SC(Cc2ccc(F)cc2)C(=O)N1c1ccccc1` (configuration not stated), the activity change (PNC), negative = inhibition is 2.9%.

On to `Cc1scc(C(=O)NNC(=S)NCc2ccccc2)c1C`, for which the activity change (PNC), negative = inhibition was 11.8%.

For the compound `O=C(CCCN1C(=O)C2C3C=CC(C3)C2C1=O)N1CCN(c2ccccc2)CC1` (configuration not stated), the activity change (PNC), negative = inhibition is -106% (active).

Consider `COc1cccc(/C=N/Nc2ncc(C(F)(F)F)cc2Cl)c1O`, for which the activity change (PNC), negative = inhibition is -85.6% (active).

With `CC(=O)CCC(=O)c1ccc2ccccc2c1`, the activity change (PNC), negative = inhibition was 36.3%.

As for `C/C(CCC(=O)OC[C@H]1O[C@H](C#Cc2ccccc2)C=C[C@@H]1Oc1ccc(C)cc1)=N\OC[C@@H](O)[C@H]1O[C@@H]2OC(C)(C)O[C@@H]2[C@H]1O`, the activity change (PNC), negative = inhibition is 49%.

With `CC(NC(=O)c1cc(-c2ccccc2)on1)c1ccccc1` (configuration not stated), the activity change (PNC), negative = inhibition was -97.3% (active).

In the case of `c1ccc2[nH]c(NCCN3CCOCC3)nc2c1`, the activity change (PNC), negative = inhibition was -1.68%.

For the compound `CCCCN(CC)CCNC(=O)c1[nH]c(C)c(C(C)=O)c1C`, the activity change (PNC), negative = inhibition is -4.29%.

Consider `COc1ccccc1NC(=O)C1=C(C)Nc2nc3ccccc3n2C1c1cccs1` (configuration not stated), for which the activity change (PNC), negative = inhibition was -82.7% (active).

Consider `CCN(CC)c1ccc(C(=O)N/N=C(\C)c2cccc(OC)c2)cc1`, for which the activity change (PNC), negative = inhibition was 14.7%.

For `O=C(/C=C/c1ccccc1[N+](=O)[O-])NCC1CCCO1` (configuration not stated), the activity change (PNC), negative = inhibition is 58.9%.

Consider `COc1ccc(CNC(=O)CCCn2nc(C)c([N+](=O)[O-])c2C)cc1`, for which the activity change (PNC), negative = inhibition is 1.72%.

As for `CCCCN1C(=O)CCC(C(=O)O)C1c1ccc(OC)cc1` (configuration not stated), the activity change (PNC), negative = inhibition is 36.8%.

As to `CCCc1cc(=O)[nH]c(SCC(=O)N2CCN(S(=O)(=O)c3ccc(C)cc3C)CC2)n1`, the activity change (PNC), negative = inhibition is -20%.

Consider `Cc1ccc(/C=N/NC(=O)COc2ccccc2-c2ccccc2)cc1`, for which the activity change (PNC), negative = inhibition is -125% (active).

Consider `O=C(CCCN1C(=O)c2cccc3cccc(c23)C1=O)N1CCN(Cc2ccc3c(c2)OCO3)CC1`, for which the activity change (PNC), negative = inhibition was -24.4%.

Consider `COc1cccc(CNCCc2c[nH]c3ccccc23)c1OCc1ccccc1F`, for which the activity change (PNC), negative = inhibition is 9.41%.

As for `COc1ccc(NC(C(=O)Nc2cccc(C(C)=O)c2)c2ccccc2)cc1` (configuration not stated), the activity change (PNC), negative = inhibition was 18.3%.

For the compound `O=C(NC1CCCC1)C(NS(=O)(=O)c1ccc(Br)s1)c1ccccc1` (configuration not stated), the activity change (PNC), negative = inhibition is 48.1%.

With `N#CCCN1CCN(S(=O)(=O)c2ccc(S(=O)(=O)N3CCCC3)cc2)CC1`, the activity change (PNC), negative = inhibition was -15%.

Take `Cc1ccc(C)c2[nH]c(=O)c(CCNC(=O)c3cccs3)cc12`: the activity change (PNC), negative = inhibition was 36.1%.

Take `CCn1nc(C(=O)OCC(=O)N2c3ccccc3CC2C)c2ccccc2c1=O` (configuration not stated): the activity change (PNC), negative = inhibition was -8.81%.

On to `Cc1noc(NS(=O)(=O)c2ccc(N/C=C/C(=O)c3ccccc3)cc2)c1C`, for which the activity change (PNC), negative = inhibition is 34.4%.

Regarding `COc1cc(/C=C/C(=O)OCC(=O)Nc2cccc(Oc3ccccc3)c2)ccc1O`, the activity change (PNC), negative = inhibition was -28.3%.

Turning to `CCCCC(C(=O)OCC(=O)c1ccc(OC)cc1)N1C(=O)c2ccccc2C1=O` (configuration not stated), the activity change (PNC), negative = inhibition was -100% (active).

`Cc1cc(Oc2ccccc2)nc(N2CCOCC2)n1`: the activity change (PNC), negative = inhibition is 31.1%.

As for `COc1ccccc1C(=O)N1CC2(C)CC1CC(C)(C)C2` (configuration not stated), the activity change (PNC), negative = inhibition is -20.8%.

Take `COc1ccc(S(=O)(=O)N2CCN(C(=O)c3cccs3)CC2)cc1OC`: the activity change (PNC), negative = inhibition was -15.3%.

As to `O=C(CCN1C(=O)c2ccccc2C1=O)NNC(=O)c1ccc(Cl)cc1Cl`, the activity change (PNC), negative = inhibition is 53%.

`N/C(=N\OC(=O)CC1CCCCC1)c1ccccc1`: the activity change (PNC), negative = inhibition is -25.3%.
